Measurements taken from the supplement of paper PMC10127200.
Counter-ions that a name gives are not always drawn.

Test system: DU145
Experiment: Euclidean distance of Cell Painting phenotypic profile (signed KS, 77 features) to DMSO centroid (dimensionless distance); 5 or 10 uM (library dependent); higher = stronger phenotypic change vs DMSO (phenoactivity)
Settings: 48 h
Summary of the method: (§1)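 Stained cells were imaged confocally at 20X with 9 fields per well, after 48 h of exposure to library compounds at 10 or 5 uM (set by library; 0.1% DMSO final). The cells were five cancer lines and a healthy fibroblast line. From the images, Harmony extracted 77 features, each expressed as a signed Kolmogorov-Smirnov statistic relative to same-plate vehicle wells. Phenoactivity is measured as Euclidean distance to the median vehicle profile, using plate-position-corrected, correlation-weighted profiles averaged across replicates at the top dose.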

| Compound | Euclidean distance |
| --- | --- |
| COc1cc2c(cc1OC)[C@H]1C[C@@H](OC(=O)[C@@H](N)C(C)C)[C@H](CC(C)C)CN1CC2 [Valbenazine tosylate] | 1.01 |
| Cc1c(C(=O)N2CCOc3ccc(-c4ccc(N)nc4)cc3C2)ccc(S(C)(=O)=O)c1F | 1.99 |
| C[C@@H](c1ncncc1F)[C@](O)(Cn1cncn1)c1ccc(F)cc1F [Voriconazole] | 0.9 |
| CN(C)CC/C=C1/c2ccccc2COc2ccc(CC(=O)O)cc21 [Olopatadine HCl] | 0.865 |
| NCC(=O)Nc1ccc(-n2nc(C(F)(F)F)cc2-c2ccc3c(ccc4ccccc43)c2)cc1 | 0.783 |
| COc1cc2c(Oc3ccc(NC(=O)C4(C(=O)Nc5ccc(F)cc5)CC4)cc3F)ccnc2cc1OCCCN1CCOCC1 | 1.35 |
| Cc1cn([C@H]2C[C@H](N=[N+]=[N-])[C@@H](CO)O2)c(=O)[nH]c1=O [Zidovudine] | 1.19 |
| COc1cc2nc(N3CCN(C(=O)c4ccco4)CC3)nc(N)c2cc1OC [Prazosin HCl] | 0.97 |

Test system: FB
Experiment: as above
Settings: 48 h
Summary of the method: as §1

| Compound | Euclidean distance |
| --- | --- |
| CN(C)c1ccc(O)c2c1C[C@H]1C[C@H]3[C@H](N(C)C)C(O)=C(C(N)=O)C(=O)[C@@]3(O)C(O)=C1C2=O [Minocycline HCl] | 1.33 |
| Clc1ccc(CCCOCCCN2CCCCC2)cc1 [Pitolisant hydrochloride] | 0.98 |
| Clc1ccc(C(c2ccccc2Cl)C(Cl)Cl)cc1 (stereo not drawn) [Mitotane] | 1.79 |
| CCOCC(O)COc1ccc(NC(=O)CC[S+](C)C)cc1 (stereo not drawn) [Suplatast Tosylate] | 1.14 |
| Cc1onc(-c2ccccc2)c1C(=O)N[C@@H]1C(=O)N2[C@@H]1SC(C)(C)[C@@H]2C(=O)O [Oxacillin sodium monohydrate] | 1.11 |
| NCC(=O)CCC(=O)O [5-Aminolevulinic acid HCl] | 1.12 |
| NS(=O)(=O)c1cc2c(cc1Cl)NC(C1CC3C=CC1C3)NS2(=O)=O (stereo not drawn) [Cyclothiazide] | 1.07 |
| CC(C)N1CCN(Cc2cnc(-c3cc(-c4cccc5[nH]ccc45)cc4[nH]ncc34)o2)CC1 | 3.33 |
| CC1(C)O[C@H]2CC(=O)OC[C@]23[C@H]2CC[C@@]4(C)[C@H](c5ccoc5)OC(=O)[C@H]5O[C@]54[C@]2(C)C(=O)C[C@@H]13 [Limonin] | 0.843 |
| COc1ccc(C2CC(=O)c3c(O)cc(OC4OC(COC5OC(C)C(O)C(O)C5O)C(O)C(O)C4O)cc3O2)cc1OC (stereo not drawn) [Methyl-Hesperidin] | 0.637 |
| CC1(C)S[C@@H]2[C@H](NC(=O)Cc3ccccc3)C(=O)N2[C@H]1C(=O)O.CCN(CC)CCOC(=O)c1ccc(N)cc1 [Penicillin G Procaine] | 1.38 |
| CN1CCCN=C1/C=C/c1cccs1 [Pyrantel Pamoate] | 1.28 |
| O=C(Nc1ccc(-c2ccnc(Nc3ccc(N4CCOCC4)cc3)n2)cc1)C1CCCN1 (stereo not drawn) | 1.52 |
| NC(=O)[C@@H]1CC[C@@H]2CN1C(=O)N2OS(=O)(=O)O [Avibactam sodium] | 0.925 |
| CC(C)(C(=O)c1cccnc1)c1cccnc1 [Metyrapone] | 1.36 |
| O=C(OC[C@H]1O[C@@H](OC(=O)c2cc(O)c(O)c(OC(=O)c3cc(O)c(O)c(O)c3)c2)[C@H](OC(=O)c2cc(O)c(O)c(OC(=O)c3cc(O)c(O)c(O)c3)c2)[C@@H](OC(=O)c2cc(O)c(O)c(OC(=O)c3cc(O)c(O)c(O)c3)c2)[C@@H]1OC(=O)c1cc(O)c(O)c(OC(=O)c2cc(O)c(O)c(O)c2)c1)c1cc(O)c(O)c(OC(=O)c2cc(O)c(O)c(O)c2)c1 [Tannic acid] | 1.45 |
| CN(C)CCOc1ccc(/C(=C(/CCCl)c2ccccc2)c2ccccc2)cc1 [Toremifene Citrate] | 1.97 |
| O=C(O[C@H]1CN2CCC1CC2)N1CCc2ccccc2[C@@H]1c1ccccc1 [Solifenacin succinate] | 2.68 |
| CCN(c1cc(-c2ccc(CN3CCOCC3)cc2)cc(C(=O)NCc2c(C)cc(C)[nH]c2=O)c1C)C1CCOCC1 [Tazemetostat (EPZ-6438)] | 0.92 |
| CC(C)(Oc1ccc(C(=O)c2ccc(Cl)cc2)cc1)C(=O)O [Choline Fenofibrate] | 1.28 |

| Compound | Euclidean distance |
| --- | --- |
| CC(C)(O)CC(=O)NCCn1ccc2ncnc(Nc3ccc(Oc4cccc(C(F)(F)F)c4)c(Cl)c3)c21 | 1.52 |
| O=C(c1cccc(Cl)c1F)N1CCN(Cc2cccc(Nc3nccs3)n2)CC1 | 2.34 |
| C[N+](C)(C)CCOC(N)=O [Carbachol] | 1.16 |
| CC(C)OC(=O)CCC/C=C\C[C@@H]1[C@@H](/C=C/[C@@H](O)COc2cccc(C(F)(F)F)c2)[C@H](O)C[C@@H]1O [Travoprost] | 1.11 |
| CCOc1cc(N)c(Cl)cc1C(=O)NCC1CN(Cc2ccc(F)cc2)CCO1 (stereo not drawn) [Mosapride] | 1.33 |
| CC1(C)C2CCC1(C)C(O)C2 (stereo not drawn) [Borneol] | 0.792 |
| Nc1nc(F)nc2c1ncn2[C@@H]1O[C@H](CO)[C@@H](O)[C@@H]1O [Fludarabine] | 1.81 |
| NNc1nncc2ccccc12 [Hydralazine HCl] | 1.33 |
| CC(C)Cc1ccc(C(C)C(=O)OCc2ccccn2)cc1 (stereo not drawn) [Ibuprofen piconol] | 0.788 |
| CC(C)(Sc1cc(C(C)(C)C)c(O)c(C(C)(C)C)c1)Sc1cc(C(C)(C)C)c(O)c(C(C)(C)C)c1 [Probucol] | 0.921 |
| CC(C)c1cc(C(=O)N2Cc3ccc(CN4CCN(C)CC4)cc3C2)c(O)cc1O | 2.97 |
| CN1[C@@H](CC(=O)c2ccccc2)CCC[C@H]1C[C@H](O)c1ccccc1 [Lobeline hydrochloride] | 1.44 |
| COc1cc2c(cc1OC)[C@H]1C[C@@H](OC(=O)[C@@H](N)C(C)C)[C@H](CC(C)C)CN1CC2 [Valbenazine tosylate] | 0.778 |
| Cc1c(C(=O)N2CCOc3ccc(-c4ccc(N)nc4)cc3C2)ccc(S(C)(=O)=O)c1F | 3.46 |
| C[C@@H](c1ncncc1F)[C@](O)(Cn1cncn1)c1ccc(F)cc1F [Voriconazole] | 1.01 |
| CN(C)CC/C=C1/c2ccccc2COc2ccc(CC(=O)O)cc21 [Olopatadine HCl] | 1.38 |
| NCC(=O)Nc1ccc(-n2nc(C(F)(F)F)cc2-c2ccc3c(ccc4ccccc43)c2)cc1 | 1.33 |
| COc1cc2c(Oc3ccc(NC(=O)C4(C(=O)Nc5ccc(F)cc5)CC4)cc3F)ccnc2cc1OCCCN1CCOCC1 | 1.52 |
| Cc1cn([C@H]2C[C@H](N=[N+]=[N-])[C@@H](CO)O2)c(=O)[nH]c1=O [Zidovudine] | 1.2 |
| COc1cc2nc(N3CCN(C(=O)c4ccco4)CC3)nc(N)c2cc1OC [Prazosin HCl] | 0.552 |
